# Measured values: the supplement of paper PMC7380943
# System: CLZ3 (HCA2 human fibroblast dual HR-NHEJ reporter)
# Assay: NHEJ repair efficiency (GFP+ cells) relative to control (log10 fold); higher = more non-homologous end joining
# Details: 5 µM; doxycycline 0.5 ug/mL
# 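Note: compound given one day ahead of doxycycline, which switches on I-SceI endonuclease to cut the chromosomally integrated reporter and create DSBs.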
row,Compound,NHEJ repair efficiency (log10)
1,C[C@@H]1O[C@@H](O[C@H]2[C@H](O[C@H]3CC[C@@]4(C)[C@@H](CC[C@]5(C)[C@@H]4CC=C4[C@@H]6CC(C)(C)CC[C@]6(C(=O)O[C@@H]6O[C@H](CO[C@@H]7O[C@H](CO)[C@@H](O)[C@H](O)[C@H]7O)[C@@H](O)[C@H](O)[C@H]6O)CC[C@]45C)[C@]3(C)CO)OC[C@H](O)[C@@H]2O)[C@H](O)[C@H](O[C@@H]2O[C@H](CO)[C@@H](O)[C@H](O)[C@H]2O)[C@H]1O [Macranthoidin A],-0.155
2,C=C(C)[C@@H]1CC[C@]2(C)CC[C@]3(C)[C@H](CC[C@@H]4[C@@]5(C)CC[C@H](O)C(C)(C)[C@@H]5CC[C@]43C)[C@@H]12 [Lupeol],0.0011
3,c1cc2c(c3c1CC1c4cc5c(cc4CCN1C3)OCO5)OCO2 (stereo not drawn) [Tetrahydrocoptisine],-0.0636
4,OC[C@H]1O[C@@H](Oc2cc3c(O)cc(O)cc3[o+]c2-c2ccc(O)c(O)c2)[C@H](O)[C@@H](O)[C@@H]1O [Cyanidin3-o-glucoside],-0.035
5,O=c1cc(-c2ccc(O)c(O)c2)oc2c([C@@H]3O[C@H](CO)[C@@H](O)[C@H](O)[C@H]3O)c(O)cc(O)c12 [Orientin],0.0454
6,CC(C)=CCc1cc2c(cc1O)oc(=O)c1c3ccc(O)cc3oc21 [Psoralidin],0.31
7,O=C(O)/C=C/c1ccc(O)c(O)c1 [Caffeic acid],0.0395
8,O=C1O[C@H]2[C@@H]3OC(=O)c4cc(O)c(O)c(O)c4-c4c(cc(O)c(O)c4O)C(=O)OC[C@H]2O[C@@H](OC(=O)c2cc(O)c(O)c(O)c2)[C@@H]3OC(=O)c2cc(O)c(O)c3c2[C@@H]2C1=CC(=O)[C@](O)(O3)C2(O)O [Geraniin],-0.0851
